# Laboratory results taken from paper PMC11062922 (Nature Chemical Biology, 2023).
# Like-named read-outs stand apart in the source and are kept apart here.
# Columns and labels:
# Set-up in all cases: species or system human, MV4-11 + K-562 + COLO205 + SK-N-BE2 + OVCAR-8
# CDK4 = conditions: read-out: apparent Kd, n = 1
# NQO1 = conditions: read-out: apparent Kd, n = 1
# PIM2 = conditions: read-out: apparent Kd, compound concentrations: 100 nM and 1000 nM (sheet 'Samples'), n = 1
# PRKAG1 = conditions: read-out: apparent Kd, n = 1
# SYK = conditions: read-out: apparent Kd; compound concentrations: 100 nM and 1000 nM (sheet 'Samples'), CATDS: 3.0941649644307598E-2; n = 1
# EPHB3 = conditions: read-out: apparent Kd; compound concentrations: 100 nM and 1000 nM (sheet 'Samples'), CATDS: 4.67907505867102E-2; n = 1
# MAPK8 = conditions: read-out: apparent Kd, compound concentrations: 100 nM and 1000 nM (sheet 'Samples'), n = 1
# ADCK3 = conditions: read-out: apparent Kd, n = 1
# CDK7 = conditions: read-out: apparent Kd, n = 1
# PDXK = conditions: read-out: apparent Kd, compound concentrations: 100 nM and 1000 nM (sheet 'Samples'), n = 1
# PIK3CG = conditions: read-out: apparent Kd, compound concentrations: 100 nM and 1000 nM (sheet 'Samples'), n = 1
# PIK3CD = conditions: read-out: apparent Kd, n = 1
# BMPR1A = conditions: read-out: apparent Kd; compound concentrations:100 nM and 1000 nM (sheet 'Samples'); n = 1
# NUAK1 = conditions: read-out: apparent Kd; compound concentrations:100 nM and 1000 nM (sheet 'Samples'); n = 1
# STK10 = conditions: read-out: apparent Kd; compound concentrations:100 nM and 1000 nM (sheet 'Samples'); n = 1
# [1] = compound concentrations:100 nM and 1000 nM (sheet 'Samples')
structure (smiles),measurement,setting,value
Clc1ccc(-c2nn3ncccc3c2-c2ccnc(Nc3ccccc3)n2)cc1 [GW829055X],potency estimated from few doses,"CDK4; compound concentrations: 100 nM and 1000 nM (sheet 'Samples'), CATDS: 3.2528026841687298E-2",1960 nM
same,potency estimated from few doses,"NQO1; compound concentrations: 100 nM and 1000 nM (sheet 'Samples'), CATDS: 4.2030828964441901E-2",1050 nM
same,potency estimated from few doses,PIM2; CATDS: 3.1911296970739501E-2,2070 nM
same,potency estimated from few doses,"PRKAG1; compound concentrations: 100 nM and 1000 nM (sheet 'Samples'), CATDS: 3.7997381036159197E-2",1320 nM
same,potency estimated from few doses,SYK,2270 nM
Fc1cccc(COc2ccc(Nc3ncncc3C#Cc3ccccc3)cc2Cl)c1 [GW651576X],potency estimated from few doses,EPHB3,2080 nM
same,potency estimated from few doses,"NQO1; compound concentrations: 100 nM and 1000 nM (sheet 'Samples'), CATDS: 4.6647451225595299E-2",2090 nM
COc1cc(N2CCN(C(C)C)CC2)ccc1Nc1nc(Nc2cccc(F)c2C(=O)O)c2cc[nH]c2n1 [GSK1819799A],potency estimated from few doses,MAPK8; CATDS: 0.22198197498325201,84.9 nM
same,potency estimated from few doses,PIM2; CATDS: 4.4865682499900299E-2,1710 nM
CCCN1CCC(Oc2cc(Nc3nc(Nc4cccc(F)c4C(N)=O)c4cc[nH]c4n3)c(OC)cc2Cl)CC1 [GSK1713088A],potency estimated from few doses,"ADCK3; compound concentrations: 100 nM and 1000 nM (sheet 'Samples'), CATDS: 0.349456505086152",604 nM
same,potency estimated from few doses,"CDK7; compound concentrations: 100 nM and 1000 nM (sheet 'Samples'), CATDS: 0.191679480220071",1740 nM
Cc1ccc(CC(=O)N2CCc3cc(-c4cn(C)c5ncnc(N)c45)ccc32)cc1 [GSK2634758A],potency estimated from few doses,"CDK4; compound concentrations: 100 nM and 1000 nM (sheet 'Samples'), CATDS: 0.135917779714779",2250 nM
same,potency estimated from few doses,PDXK; CATDS: 0.16794834883854801,1390 nM
Cn1cc(C2=C(c3cccc([N+](=O)[O-])c3)C(=O)NC2=O)c2ccccc21 [RO0317474-000],potency estimated from few doses,PDXK; CATDS: 0.221818886522231,628 nM
CC(=O)Nc1ccc2c(C3=C(c4cn(C)c5ccccc45)C(=O)NC3=O)cn(C)c2c1 [RO0317596-000],potency estimated from few doses,PDXK; CATDS: 0.18147743783192199,554 nM
Cc1ccc(NC(=O)c2ccc(Cl)cc2)cc1-c1ccc(C(=O)Nc2ccncc2)cc1 [GSK1398467A],potency estimated from few doses,"CDK4; compound concentrations: 100 nM and 1000 nM (sheet 'Samples'), CATDS: 0.17554209006480601",1650 nM
COc1ccc(S(=O)(=O)NC2CCN(c3cc(C)nc(Nc4cccc(C#N)c4)n3)CC2)cc1.O=C(O)C(F)(F)F [GSK1653539A],potency estimated from few doses,PIK3CG; CATDS: 0.32479738642046602,1380 nM
Cn1cc(C2=C(c3cn(CCCN/C(N)=N/[N+](=O)[O-])c4ccccc34)C(=O)NC2=O)c2ccccc21 [RO0318161-000],potency estimated from few doses,PDXK; CATDS: 0.37249947882966999,866 nM
Cn1cc(C2=C(c3cn(CCCCCO)c4ccccc34)C(=O)NC2=O)c2ccccc21 [RO0318053-000],potency estimated from few doses,PDXK; CATDS: 0.25573485461169798,60.4 nM
COc1cccc(C2=C(c3cn(C)c4c(C)cccc34)C(=O)NC2=O)c1 [RO3301012-000],potency estimated from few doses,"NQO1; compound concentrations: 100 nM and 1000 nM (sheet 'Samples'), CATDS: 0.106114123885474",1550 nM
same,potency estimated from few doses,PDXK; CATDS: 9.7216683357623401E-2,2000 nM
COc1ccc(C2=C(c3cn(C)c4ccccc34)C(=O)NC2=O)cc1OC [RO3206363-000],potency estimated from few doses,"PIK3CD; compound concentrations: 100 nM and 1000 nM (sheet 'Samples'), CATDS: 0.47573299908292999",9.3 nM
same,potency estimated from few doses,"PRKAG1; compound concentrations: 100 nM and 1000 nM (sheet 'Samples'), CATDS: 0.103334601265543",99.5 nM
COc1ccc(-c2nn3ncccc3c2-c2ccnc(Nc3ccc4c(c3)OCCO4)n2)cc1 [GW827106X],potency estimated from few doses,PIK3CG; CATDS: 5.53437190113686E-2,1180 nM
Cc1[nH]nc2c1N=C(c1ccccc1Cl)c1cc([N+](=O)[O-])ccc1N2 [RO0274406-000],potency estimated from few doses,PDXK; CATDS: 8.1891234484878103E-2,832 nM
Cn1cc(C2=C(c3ccccc3[N+](=O)[O-])C(=O)NC2=O)c2ccccc21 [RO0317753-000],potency estimated from few doses,PDXK; CATDS: 8.6520417055061499E-2,907 nM
Fc1ccc(-c2ncn(C3CCNCC3)c2-c2ccnc(Oc3ccc4c(c3)OCO4)n2)cc1 [SB-250715],potency estimated from few doses,NQO1; [1],1700 nM
same,potency estimated from few doses,PRKAG1; [1],1750 nM
Cc1ccc(-n2nc(C(C)(C)C)cc2NC(=O)Nc2ccc(OCCN3CCOCC3)cc2)cc1 [BIRB0876BS],potency estimated from few doses,ADCK3; [1],48.9 nM
same,potency estimated from few doses,PIK3CD; [1],9.61 nM
NC(=O)c1cccnc1COc1cc(-c2ccc(N3CCOCC3)nc2)cc2ncccc12 [BI01125081],potency estimated from few doses,ADCK3; [1],257 nM
same,potency estimated from few doses,BMPR1A,1370 nM
same,potency estimated from few doses,NUAK1,1080 nM
same,potency estimated from few doses,PIK3CD; [1],126 nM
COc1cc(F)c(F)c(F)c1C(=O)c1cnc(NC2CCN(S(C)(=O)=O)CC2)nc1N [RO4600703-000],potency estimated from few doses,CDK4; [1],1310 nM
same,potency estimated from few doses,CDK7; [1],821 nM
COc1cc2ncn(-c3cc(OCc4sccc4Cl)c(C(N)=O)s3)c2cc1OC [GSK448459A],potency estimated from few doses,STK10,333 nM
N#Cc1ccc(-c2cc(-c3c[nH]nc3-c3ccccn3)ccn2)cc1 [GW693028X],potency estimated from few doses,ADCK3; [1],671 nM
Nc1nccc(-c2c(-c3ccc(F)cc3)ncn2C2CCC(O)CC2)n1 (stereo not drawn) [SB-223133],potency estimated from few doses,MAPK8; CATDS: 2.73704072863558E-2,969 nM
